FBPA Giardia inh: qHTS Assay for Inhibitors of Fructose-1,6-bisphosphate Aldolase from Giardia Lamblia; purified Giardia FBPA; A8B2U2; actives 0.71% (n = 290,000); Potency, µM (top dose mostly 59.6 µM), inactives show at the highest dose activity, negative = inhibition, most hits filed as inhibitors; AID 2451, 2010; note: nearly all actives have a fitted effect of over 55% in size
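Giardia FBPA (40 nM reagent) was preincubated 10 min at RT with compound (up to 57.5 uM final), then substrate plus GAPDH/TPI/NAD/arsenate coupling system with diaphorase/resazurin was added; resorufin fluorescence (525/598 nm) was read after 20 min.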
AmpC detergent: qHTS Inhibitors of AmpC Beta-Lactamase (assay with detergent) | AmpC hydrolysis of nitrocefin, absorbance 480 nm, 0.01% Triton | Potency, µM (top dose mostly 114 µM), for inactives: at the top dose activity change, negative = inhibition, actives largely listed as inhibitors | actives 0.041% (n = 370,000) | AID 485294, 2010;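 note: 0% = no-compound wells and -100% = no-enzyme wells; nearly all actives have a fitted effect of over 25% in size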
Target sequence (P00811 whole entry, looked up): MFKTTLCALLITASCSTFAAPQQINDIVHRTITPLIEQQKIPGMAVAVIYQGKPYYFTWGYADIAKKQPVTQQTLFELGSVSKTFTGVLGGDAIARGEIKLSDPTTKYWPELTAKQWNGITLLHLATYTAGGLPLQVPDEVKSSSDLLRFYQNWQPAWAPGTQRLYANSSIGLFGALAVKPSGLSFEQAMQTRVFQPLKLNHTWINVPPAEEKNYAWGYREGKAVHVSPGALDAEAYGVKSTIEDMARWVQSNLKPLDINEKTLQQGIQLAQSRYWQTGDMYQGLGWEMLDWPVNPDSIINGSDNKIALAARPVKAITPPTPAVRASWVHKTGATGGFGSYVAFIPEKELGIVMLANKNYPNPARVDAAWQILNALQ
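20 mM phosphate pH 7.0 + 0.01% (detergent screen) or 0.0001% Triton X-100; 5.3 nM AmpC reagent; cpd preinc 15 min RT; nitrocefin (800 uM stock) to start; A480 q20 s × 4 min; Activity was normalised to no-enzyme and no-compound control wells.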
TbPYK inhibitor: qHTS of Trypanosoma Brucei Inhibitors; AID 624173, 2012; Potency, µM (top dose mostly 76.8 µM), for the others: top-dose activity, negative = inhibition, most hits filed as inhibitors; TbPYK enzyme, Kinase-Glo Plus ATP luminescence, 45 min; actives 0.12% (n = 410,000); pyruvate kinase (Trypanosoma brucei), Q57TT1; note: nearly all actives have a fitted effect of over 50% in size
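TbPYK + substrate in 50 mM TEA pH 7.2, 100 mM KCl, 10 mM MgCl2, 0.05% BSA, 0.01% Tween-20; cpd pinned; ADP 130 uM final; 45 min RT; Kinase-Glo Plus 10 min; luminescence endpoint.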
AmpC inh no detg: qHTS Inhibitors of AmpC Beta-Lactamase (assay without detergent); AID 485341, 2010; AmpC nitrocefin hydrolysis, absorbance 480 nm, 0.0001% Triton; P00811; Potency, µM (titrated, usually from 57.1 µM), for the others: top-dose activity change, negative = inhibition, actives largely listed as inhibitors; actives 0.52% (n = 330,000);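 note: plate controls were no compound for no effect and no enzyme for full effect; nearly all actives have a fitted effect of over 20% in size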
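AmpC (5.3 nM in the dispensed reagent) in 20 mM phosphate pH 7.0 with 0.01% (detergent screen) or 0.0001% Triton X-100 was preincubated with compounds for 15 min at room temperature. Nitrocefin was then added from an 800 uM solution, and hydrolysis was followed at 480 nm.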
LmPK inhibitor: qHTS Assay for Inhibitors of Leishmania Mexicana Pyruvate Kinase (LmPK); Potency, µM (top dose mostly 57.5 µM), for the others: at the top dose activity change, negative = inhibition, most hits filed as inhibitors; purified LmPK, Kinase-Glo ATP luminescence, 1 h; actives 0.37% (n = 290,000); Q27686
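qHTS format; LmPK 0.1 nM; substrates PEP 0.5 mM and ADP 0.1 mM. One-hour room-temperature incubation, then coupled luciferase luminescence; 0.5 nM enzyme wells mark activation.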
RE007 growth inh: qHTS Assay for Inhibitors of the HIV-1 protein Vpr; S. pombe RE007 Vpr strain, BacTiter-Glo ATP luminescence, 24 h; Potency, µM (highest dose often 92.2 µM), inactives show at the top dose activity change, negative = less growth, hits mostly inhibitors; actives 0.21% (n = 360,000); AID 651644, 2012; active = well fitted falling curve with a large enough effect; inconclusive = small, poorly fitted or top-dose-only effect; inactive = no such curve, though single readings can be large or run the other way; note: nearly all actives have a fitted effect of over 50% in size
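Fission yeast RE007 carrying one integrated HIV-1 vpr copy, seeded at OD 0.01 in PMG+AL medium with 23 nL pinned compound. Grown 24 h at 30 degrees; viability read by BacTiter-Glo luminescence after 5 min.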
The depositor's hits bear a star; ? = inconclusive; . = not tested or not shown; [ ] = remark or other dose. Sampled rows, rich in hits. Any-hit rate of the full collection: about 1.4%. Unless noted, calls come from the whole dose curve; as a rule, active = well fitted curve in the direction sought with a large enough effect; inconclusive = small, poorly fitted or top-dose-only effect, or another doubt; inactive = no such curve, though single readings can be large; an effect the other way counts as inactive or inconclusive. Unless noted, % is set by controls: 0 for no effect and ±100 for the full control effect; potency is the fitted concentration of half-maximal effect.

SMILES	FBPA Giardia inh	AmpC detergent	TbPYK inhibitor	AmpC inh no detg	LmPK inhibitor	RE007 growth inh
Nc1ccccc1C(=O)/C=C\c1ccc2c(c1)OCO2	1%[12.9 µM]	.	.	.	.	.
Cc1ccc2nc(-c3ccccc3)cn2c1	-28%	4%	25µM*	-14%	7.1µM*	45µM*
Cc1ccc(-c2n[nH]c(=S)n2Cc2ccccc2)cc1	9%	-1%	?	-25%	13µM*	-5%
COc1cc(/C=C/c2nc(C#N)c(N3CCCCCC3)o2)cc(OC)c1OC	.	17%	-6%	.	.	.
CCC(COC(C)=O)Nc1nc2c([nH]1)c(=O)n(C)c(=O)n2C (stereo not drawn)	0%	-5%	-3%	-13%	2%	4%
COc1cccc(-n2c(-c3cccc(S(=O)(=O)N(C)C)c3)n[nH]c2=S)c1	-8%	-9%	7.1µM*	-31%	3%	6%
CCOC(=O)c1cc(S(=O)(=O)N2CCN(c3cc(Cl)ccc3C)CC2)[nH]n1	.	-6%	2%	.	.	.
Cc1oc2c(c1C(=O)O)C(=O)c1ccccc1C2=O	?	0%	-7%	-21%	-1%	-11%
O=C1c2cccc(O)c2C(=O)c2c(O)cccc21	-18%	-6%	-3%	-19%	3%	.
CC(C)(C)c1cc(NCCCn2ccnc2)n2ncc(-c3ccc(Cl)cc3)c2n1	1%	-6%	-3%	56%	1%	22µM*
Fc1ccc(-n2nnc(-c3nccs3)n2)cc1	3%	-6%	-20%	-17%	14µM*	?
COc1cc(C(=O)O[C@@H]2CC3CC[C@]2(C)C3(C)C)ccc1O	-6%	.	.	.	.	.
Cc1cc(C)n(CCN(C)Cc2nc(Cc3ccccc3F)no2)n1	-10%	-10%	-1%	-26%	28µM*	-11%
CCc1ccc(NC(=O)c2cnn(-c3c(C)cccc3C)c2C2CCNCC2)cc1	.	7%	0%	.	.	.
CC(=O)NS(=O)(=O)c1ccc(NC(=O)/C=C/c2cn(-c3ccccc3)nc2-c2ccccc2)cc1	-4%	-9%	-2%	-54%	3%	.
Cc1ccc(OCc2n[nH]c(=S)n2C2CCCCC2)cc1	12%	-12%	?	-13%	8.9µM*	-15%
COc1ccc(C)cc1-n1c(-c2ccncc2)n[nH]c1=S	-24%	-3%	14µM*	-15%	10µM*	10%
CC(C)CC(OC(=O)c1ccco1)C(=O)NC1CCCCC1 (stereo not drawn)	12%	32µM*	-2%	13%	-4%	2%
Cc1ccc(/C=N/NC(=O)CSc2nc3ccccc3n2C)s1	4µM*	?	2%	-43%	-4%	28%
O=C(N/N=C/c1c[nH]c2ccccc12)c1ccc(Br)cc1	-1%	-11%	2%	20µM*	-4%	-21%
CCOc1ccc(OCC)c(NC(=O)CN2CCN(CC)CC2)c1	-3%	-4%	1%	-7%	-10%	1%
CC(=O)[O][Hg][c]1ccccc1	18µM*	.	?	.	.	.
CCN1C(=O)/C(=C/c2ccc(N3CCCC3)cc2)NC1=S	-2%	-5%	-17%	28µM*	-1%	-29%

High-throughput results from PubChem.
